HepG2 viability: counter-screen for TGF-b inhibitors: cytotoxicity in HepG2 cells. HepG2 CAGA-GFP viability, ATP luminescence, 18 h. Potency, µM (titrated, usually from 46.1 µM), for inactives: at the top dose activity change, negative = cytotoxicity, most hits filed as cytotoxic. 410,000 compounds, 0.76% hits. AID 588856; also: potency is read from the fitted curve at half-maximal effect
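CellTiter-Glo luminescence gave cytotoxicity after 18 hours at 37 degrees C. The cells were HepG2 CAGA-GFP in 1% FBS DMEM, stimulated with 500 pg/mL TGF-beta after compound addition. %Activity was normalised to no-cell wells (complete cell-killing) and DMSO (no toxicity), and curves were fitted and classified.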
TGFb inhibitor: TGF-b pathway inhibition; HepG2 CAGA-GFP TGF-b/SMAD3 reporter, GFP fluorescence, 18 h; TGF-beta stimulated, 500 pg/mL final; Potency, µM (highest dose often 46.1 µM), without a hit: at the highest dose activity, negative = inhibition, hits mostly inhibitors; 410,000 compounds, 1.2% hits; AID 588855; also: potency is read from the fitted curve at half-maximal effect; % is scaled to controls: 0 for no effect and ±100 for the full control effect; nearly all actives have a fitted effect of over 65% in size
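Read-out: total well GFP (ex488/em500-530) summed from mean per-cell fluorescence. Cells: HEPG2 CAGA-GFP, 1% FBS DMEM, 18 h at 37 degrees C with 500 pg/mL final TGF-beta. Unstimulated wells served as the full-inhibition control; stimulated DMSO wells = 0%.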
ATXN viability: cell viability loss in ATXN counter-screen. Potency, µM (highest dose often 56.7 µM), usual class: cytotoxic. S2 cells (HEK-293 line with an ATXN2-luciferase reporter) viability, CellTiter-Fluor protease fluorescence, 24 h. 400,000 compounds, 0.49% hits; also: potency is read from the fitted curve at half-maximal effect; nearly all actives have a fitted effect of over 40% in size
DRD3 agonist: activates the human D3 dopamine receptor; max activation, %; AID 652048; 410,000 compounds, 0.58% hits; P35462; D3R DiscoveRx beta-arrestin cells, luminescence, 90 min; in the data active = max activation above about 30%; also: 0% is about no effect
Target sequence (P35462 whole entry, looked up): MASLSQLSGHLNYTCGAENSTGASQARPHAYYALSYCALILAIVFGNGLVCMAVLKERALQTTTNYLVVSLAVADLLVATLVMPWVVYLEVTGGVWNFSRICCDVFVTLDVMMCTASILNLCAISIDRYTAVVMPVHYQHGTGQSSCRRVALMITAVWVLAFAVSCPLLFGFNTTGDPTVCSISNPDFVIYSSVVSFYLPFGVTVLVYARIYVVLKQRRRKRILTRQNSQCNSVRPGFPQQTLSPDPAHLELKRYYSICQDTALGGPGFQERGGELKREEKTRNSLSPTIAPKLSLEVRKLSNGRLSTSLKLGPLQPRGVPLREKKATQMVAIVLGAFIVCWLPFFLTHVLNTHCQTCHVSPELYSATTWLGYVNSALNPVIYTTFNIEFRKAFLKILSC
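Agonist mode: compounds and dopamine controls were applied to plated cells for 90 min at 37 degrees C after an overnight attachment at 1500 cells/well. Luminescent read-out followed 30 - 60 minutes at room temperature with DiscoveRx detection reagent.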
D3 antag: blocks the human D3 dopamine receptor | max response, negative = inhibition, % | 360,000 compounds, 2.5% hits | D3R cells, DiscoveRx beta-arrestin luminescence, antagonist mode; active compounds read low; in the data active = max response below about -50%; inconclusive = no clear call, values can overlap the other calls; also: % is scaled to controls: 0 for no effect and ±100 for the full control effect
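Cells plated overnight at 1500 cells/well, then exposed to library compounds with dopamine controls for 90 minutes at 37 degrees C. DiscoveRx reagent added for 30–60 minutes at room temperature; luminescence read, quantitative HTS format.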
ATXN2 expr inh: inhibitors of ATXN2 expression. HEK-293 ATXN2-luciferase reporter, luminescence, 24 h. Potency, µM (doses to about 57 µM), for inactives: at the highest dose activity change, negative = inhibition, hits mostly inhibitors. 360,000 compounds, 0.72% hits; also: potency is read from the fitted curve at half-maximal effect; % is scaled to controls: 0 for no effect and ±100 for the full control effect; nearly all actives have a fitted effect of over 55% in size
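qHTS (up to 57 uM final) was run with 24 h compound exposure of reporter cells at 37 °C. Each well was multiplexed: SteadyGlo luminescence measured ATXN2-luciferase expression after a fluorogenic Gly-Phe-AFC viability readout (25 uM final).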
An asterisk follows results filed as active. The list is not random: actives were taken first. Their share in the collection is about 4.8%. Unless noted, calls follow the shape of the dose curve; as a rule, active = well fitted curve in the direction sought with a large enough effect; inconclusive = small, poorly fitted or top-dose-only effect, or another doubt; inactive = no such curve, though single readings can be large; an effect the other way counts as inactive or inconclusive.

Results for CCCCC(=O)Nc1nc2ccc3nc(C)sc3c2s1 ?
HepG2 viability: 1%; TGFb inhibitor: -7%; ATXN viability: inactive; DRD3 agonist: -5; D3 antag: -80*; ATXN2 expr inh: -3%

Results for CCCN(CCC)CCNC(=O)Cn1ncc2c([nH]c3ccc(C)cc32)c1=O ?
HepG2 viability: 13%; TGFb inhibitor: 9%; ATXN viability: inactive; DRD3 agonist: 3; ATXN2 expr inh: 8%

What do the screens show for `COc1ccc(NC(=O)NCCn2nnc3cc(S(=O)(=O)N(C)C)ccc32)cc1`?
HepG2 viability: 2%; TGFb inhibitor: -31%; ATXN viability: inactive; DRD3 agonist: 3; ATXN2 expr inh: 3%

Results for NC(=O)CC(NC(=O)Cc1cccc2ccccc12)c1ccc(NCc2ccccn2)c([N+](=O)[O-])c1 (configuration not stated) ?
HepG2 viability: 6%; TGFb inhibitor: inconclusive; ATXN viability: inactive; DRD3 agonist: -11; D3 antag: 1; ATXN2 expr inh: 5%

Results for Cc1ccc(S(=O)(=O)N2CCN(Cc3cc(Br)ccc3O)CC2)cc1 ?
HepG2 viability: 1%; TGFb inhibitor: 10µM*; ATXN viability: inactive; DRD3 agonist: -14; ATXN2 expr inh: -27%

How did O=C(CCC(=O)N/N=C/c1cc(Cl)cc(Cl)c1O)NCc1ccccc1 do in these assays?
HepG2 viability: -25%; TGFb inhibitor: -23%; DRD3 agonist: -7; D3 antag: -54*; ATXN2 expr inh: -26%

Results for COc1ccc(NC(=O)C2CCC(C)(C(=O)O)C2(C)C)cc1 (configuration not stated) ?
HepG2 viability: 0%; TGFb inhibitor: 4%; ATXN viability: inactive; DRD3 agonist: 5; D3 antag: -55*; ATXN2 expr inh: -11%

What do the screens show for `Nc1cc(Cl)nc(N/N=C/c2c(O)ccc3ccccc23)n1`?
HepG2 viability: -28%; TGFb inhibitor: -1%; DRD3 agonist: 0; D3 antag: -146*; ATXN2 expr inh: -16%

What do the screens show for `C[C@@H]1CC[C@]2(C(=O)O[C@@H]3O[C@H](CO)[C@@H](O)[C@H](O)[C@H]3O)CC[C@]3(C)C(=CCC4[C@@]5(C)CC[C@H](O[C@@H]6OC[C@H](O)[C@H](O[C@@H]7O[C@H](CO)[C@@H](O)[C@H](O)[C@H]7O)[C@H]6O)C(C)(C)C5CC[C@]43C)C2[C@]1(C)O` (some centres not stated)?
HepG2 viability: 4%; TGFb inhibitor: 35%; ATXN viability: inactive; DRD3 agonist: -23; D3 antag: inconclusive; ATXN2 expr inh: -6%

What do the screens show for `Cc1ccc(C(C)C)c(OCCCN(C)Cc2ccccc2)c1`?
HepG2 viability: -57%; TGFb inhibitor: inconclusive; ATXN viability: inactive; DRD3 agonist: -14; D3 antag: -61*; ATXN2 expr inh: -35%

How did Cn1cc(C(=O)O)c(=O)c2cc(S(=O)(=O)N3CCCCC3)ccc21 do in these assays?
HepG2 viability: -77%; TGFb inhibitor: 1%; DRD3 agonist: -17

Results for CCN1CCN(CCNC(=O)CCCCCn2c(=O)[nH]c3cc(C(=O)OC)ccc3c2=O)CC1 ?
HepG2 viability: -1%; TGFb inhibitor: 26%; ATXN viability: inactive; DRD3 agonist: -1; D3 antag: -12; ATXN2 expr inh: 2%

How did Cc1ccc(CNC(=O)CSc2c3c(nc4cc(Cl)ccc24)CCCC3)o1 do in these assays?
HepG2 viability: -39%; TGFb inhibitor: inconclusive; ATXN viability: inactive; DRD3 agonist: -1; D3 antag: -76*; ATXN2 expr inh: -18%

How did C/C(=N\NC(=O)C12CCC(C)(C(=O)O1)C2(C)C)c1ccccc1O (configuration not stated) do in these assays?
HepG2 viability: -45%; TGFb inhibitor: inconclusive; ATXN viability: inactive; DRD3 agonist: 30; D3 antag: -28; ATXN2 expr inh: 28µM*

What do the screens show for `CC(=O)c1cc(-c2ccc(F)cc2)n(CC(=O)NC2CCCCCC2)c1C`?
HepG2 viability: 7%; TGFb inhibitor: -17%; DRD3 agonist: 6

How did CCOC(=O)Nc1ccc2c(c1)N(C(=O)CCN(CC)CC)c1ccccc1CC2 do in these assays?
HepG2 viability: -19%; TGFb inhibitor: inconclusive; ATXN viability: inactive; DRD3 agonist: -1; D3 antag: 6

What do the screens show for `Cc1cccc(-c2nc(CN3CCCC(C(=O)NC4CCCCC4)C3)c(C)o2)c1` (configuration not stated)?
HepG2 viability: -19%; TGFb inhibitor: inconclusive; ATXN viability: inactive; DRD3 agonist: -24; D3 antag: -11; ATXN2 expr inh: -8%

How did CN1CCN(c2nc(Nc3cccc(C(F)(F)F)c3)nc(N3CCOCC3)n2)CC1 do in these assays?
HepG2 viability: -87%; TGFb inhibitor: inconclusive; ATXN viability: inactive; DRD3 agonist: -30; D3 antag: -98*; ATXN2 expr inh: -11%

What do the screens show for `COc1ccccc1C(=O)Nc1ccc2c(c1)CN(Cc1cnc(C)s1)CC2`?
HepG2 viability: -23%; TGFb inhibitor: -22%; ATXN viability: inactive; DRD3 agonist: -2; D3 antag: -16; ATXN2 expr inh: -20%

Results for COc1cc(NC(=O)c2cc([N+](=O)[O-])ccc2NC(=O)CNC2CCCCC2C)cc(OC)c1 (configuration not stated) ?
HepG2 viability: 2%; TGFb inhibitor: -3%; ATXN viability: inactive; DRD3 agonist: 49*; D3 antag: 17; ATXN2 expr inh: -19%

What do the screens show for `O=C1C(c2ccc(C(F)(F)F)cc2)=C(Nc2ccc(Cl)cc2)c2ccccc21`?
HepG2 viability: -57%; TGFb inhibitor: 7%; ATXN viability: inactive; DRD3 agonist: 4; ATXN2 expr inh: 0%

What do the screens show for `Cc1csc[n+]1CC(=O)c1ccc(I)cc1`?
HepG2 viability: -31%; TGFb inhibitor: -4%

How did Cc1sc2nc(C)n(/N=C/c3ccc(O)cc3O)c(=O)c2c1C do in these assays?
HepG2 viability: -31%; TGFb inhibitor: -25%; ATXN viability: inactive; DRD3 agonist: 1; D3 antag: 20

How did COc1ccc2c(c1)OC[C@H]1[C@H]2N2C(=O)c3cc(OC)ccc3NC(=O)[C@@]2(C)[C@H]1c1ccccc1 do in these assays?
HepG2 viability: -17%; TGFb inhibitor: -5%; ATXN viability: inactive; DRD3 agonist: -3; D3 antag: -52*; ATXN2 expr inh: -9%

How did Fc1ccc2cnc(-c3ccccc3)c(-c3cccc(C(F)(F)F)c3)c2c1 do in these assays?
HepG2 viability: -19%; TGFb inhibitor: inconclusive; ATXN viability: inactive; DRD3 agonist: -13; D3 antag: -64*; ATXN2 expr inh: -4%

How did Cc1ccc(NC(=O)c2cnn(-c3ccccc3)c2NC(=O)c2ccco2)cc1C do in these assays?
HepG2 viability: 13µM*; TGFb inhibitor: -2%; ATXN viability: inactive; DRD3 agonist: 5; D3 antag: -7; ATXN2 expr inh: 29%
